# PubChem BioAssay AID2069 (Sanford-Burnham Center for Chemical Genomics, 2009)
# In all, about 1,200 compounds went through this assay and about 210 (18%) were called active. A selection follows. A number with no mark means an inactive call. Cut-off read from the data, not from the text of the source: active = inhibition above about 30%; inactive = the rest.
# Assay: HTRF signal interference by compounds, confirmation, artefact control for SUMOylation inhibitor project, biochemical, uHTS (AID 2069)
# Conditions: HTRF interference counterscreen, fluorescence, at 35 µM, stronger effect = higher value
row,Compound,inhibition
1,COCCCNC(=O)c1cccn2c(=O)c3cc4ccccc4cc3nc12,13.3%
2,Cc1ccc(-c2[nH]c(-c3ccc(C(=O)O)cc3)nc2-c2ccccc2)cc1,43.1% (active)
3,O=C1C=C(N(CCO)Cc2ccccc2)c2ccccc2C1=O,50.4% (active)
4,COc1ccccc1/C=N/Nc1cc(N(C)C)nc(N(C)C)n1,11.9%
5,O=[N+]([O-])c1cccc(C=Nc2cccc3ccccc23)c1O,29.6%
6,CC(C)N(C(=O)Nc1ccc2nccnc2c1)C(C)C,31.1% (active)
7,CN1C(=O)c2cccc3c(S(=O)(=O)NCCc4ccccc4)ccc1c23,45% (active)
8,Cc1c2c(=O)n(-c3nc4ccccc4s3)nc-2cc(O)n1Cc1ccccc1,-12.7%
9,COc1ccc(S(=O)(=O)N(C)c2ccc(C(=O)NCc3ccccn3)cc2)cc1,-4.1%
10,Cc1nc2ccccc2c(=O)n1/N=C/c1ccc(O)c(O)c1O,7.15%
11,COc1ccccc1/C=C/C=N/NC(=O)c1cc(-c2ccco2)[nH]n1,1.9%
12,CC1=C(C#N)C(=O)NC(=O)/C1=C\c1ccc(-c2cc(C)c(C)cc2[N+](=O)[O-])o1,9.4%
13,COc1cc(OC)cc(-c2nc(-c3ccccc3)no2)c1,-17.7%
14,CCOCCCNC1=C(Cl)C(=O)c2ccccc2C1=O,-7.4%
15,Fc1ccc(-c2ccnc3nc(N4CCOCC4)nn23)cc1,32.5% (active)
16,O=C(CSc1nnc(-c2ccco2)c(-c2ccco2)n1)c1ccccc1,9%
17,CC1=C(C#N)C(=O)NC(=O)/C1=C/c1ccc(-c2ccc(S(N)(=O)=O)cc2)o1,19.2%
18,c1ccc2c3c(cc(N4CCOCC4)c2c1)OC1(N2CCOCC2)CCCCC1O3 (stereo not given),16%
19,O=c1oc2cc(O)ccc2cc1-c1ccc(F)cc1,45.8% (active)
20,COc1ccc(/C=C(\C#N)C(=O)OCC(=O)NCc2ccccc2Cl)cc1,6.4%
21,Cc1cc(OC(C(=O)O)c2ccccc2)c2c(C)c(Cc3ccccc3)c(=O)oc2c1 (stereo not given),21.4%
22,CCN(c1ccccc1)c1cc2ccccc2c(=O)[nH]1,37% (active)
23,NC(=O)CC(NC(=O)Cc1ccc(Br)cc1)c1ccc(NCCc2ccccc2F)c([N+](=O)[O-])c1 (stereo not given),5.95%
24,COc1ccc(CCn2c(N)c(C(=O)NCc3ccco3)c3nc4ccccc4nc32)cc1OC,1.65%

row,Compound,inhibition
1,COc1ccc(NC(=S)Nc2ccc3nsnc3c2)cc1,15.8%
2,CN(C)/C=N/c1nc2nccc(-c3cccnc3)n2n1,49.2% (active)
3,Cc1cc(NCCO)c2cc(O)ccc2n1,57.5% (active)
4,COc1cc(/C=C(\C#N)C(=O)Nc2cccc(C(=O)O)c2)ccc1OCc1ccc(Cl)cc1,19.7%
5,CC1=NN(c2ccccc2)C(=O)/C1=C/c1ccc(Cl)cc1,-10.2%
6,O=C(CN1C(=O)S/C(=C\c2ccccc2)C1=O)NNC(=O)c1ccccc1O,2.55%
7,CCOc1cc(/C=C2/C(=O)N(c3ccccc3)N=C2C)ccc1OC(=O)c1ccco1,-12.2%
8,COc1cccc2c1C(=O)c1ccc3ccccc3c1C2=O,5.5%
9,N#Cc1c(N)n(CCNC(=O)c2ccccc2)c2nc3ccccc3nc12,19.1%
10,CC(=O)Nc1ccc(S(=O)(=O)Nc2nc3ccccc3nc2Nc2ccc3ccccc3c2)cc1,18.6%
11,N#C/C(=C\c1ccc(O)c(O)c1)C(=O)Nc1cccc2ncccc12,8.1%
12,CCCC(=O)Nc1ccc2oc(-c3cncc(Br)c3)nc2c1,19.6%
13,CC(=O)Oc1ccc2cc(-c3nc4ccccc4n3C)c(=O)oc2c1,38.6% (active)
14,CCC(=O)OCCNc1cc(Sc2nccn2C)c2nonc2c1[N+](=O)[O-],8.05%
15,N#C/C(=C/c1ccc(-c2cc(C(=O)O)cc(C(=O)O)c2)o1)c1nc2ccccc2s1,13.9%
16,COc1cccc(/C=N\NC(=O)C2=NNC(=O)C2C)c1O (stereo not given),24.4%
17,Cn1c(=O)n(C)c2cc(S(=O)(=O)NCCO)ccc21,-3.1%
18,CC(C)N1CCC2(CC1)C(C#N)=C(N)NC(S)=C2C#N,33.9% (active)
19,O=C1C=C(O)c2c(O)cccc2C1=O,-24.9%
20,Nc1ccc(Br)c2cccnc12,11.4%
21,O=C(NC1(O)C(=O)c2ccccc2C1=O)c1ccccc1,57.5% (active)
22,C=CCn1c(N)c(C(=O)NCC2CCCO2)c2nc3ccccc3nc21 (stereo not given),42.5% (active)
23,COc1ccc(S(=O)(=O)C(C#N)c2nc3ccccc3nc2N2CCC(C)CC2)cc1 (stereo not given),-6%
24,Cc1cc2oc(C(=O)Nc3ccc(S(=O)(=O)Nc4nccs4)cc3)cc(=O)c2cc1Cl,-9.2%

row,Compound,inhibition
1,C=CCNc1nc(NCc2ccccc2)c(C#N)c2c1CN(C)CC2,18.9%
2,CC1=NN(c2ccc(F)cc2)C(=O)C1C(c1cccc(O)c1)c1c(C)[nH]n(-c2ccc(F)cc2)c1=O (stereo not given),-9.8%
3,CCc1ccc2c(c1)c1nc(C)sc1n2CC,0.45%
4,O=C(/C=C/c1ccco1)NC(=S)Nc1ccc(O)c(-c2nc3ccccc3s2)c1,9.4%
5,CC(=O)c1ccc2cccc3c2c1N=CN3C,-3.4%
6,O=c1cc(-c2ccc(F)cc2)[nH][nH]1,-7.15%
7,Cc1cc(C(=O)N/N=C/c2ccc(-c3ccc(C)c(Cl)c3)o2)n[nH]1,4.9%
8,COc1ccc2oc(=O)c(C(=O)NCC3CCCO3)cc2c1 (stereo not given),40.9% (active)
9,CC(O)C(=O)N/N=C/c1cccc(Cl)c1Cl (stereo not given),-5.5%
10,CCCCn1c(NS(=O)(=O)c2ccccc2)c(S(=O)(=O)c2ccc(C)cc2)c2nc3ccccc3nc21,16.1%
11,Cc1ccc(S(=O)(=O)c2cc3c(=O)n4ccccc4nc3n(Cc3ccco3)c2=N)cc1C,9.75%
12,CC1=CC2(O)OCCN(CCO)C2=CC1=O (stereo not given),4.6%
13,Nc1nc(-c2ccco2)c(-c2ccco2)s1,-13.2%
14,Cc1sc2nc3ccc(NCc4ccco4)nn3c(=O)c2c1C,44.4% (active)
15,O=C(O)CSc1cc(C(=O)c2cc(F)ccc2O)cn2c(=O)c3c(-c4ccccc4)csc3nc12,28.9%
16,O=C(NCc1ccccc1)Nc1cccn(Cc2ccccc2F)c1=O,-6.7%
17,CCCCCn1c(NC(=O)c2ccco2)c(S(=O)(=O)c2ccc(C)cc2)c2nc3ccccc3nc21,6.85%
18,CCCCC[C@H](O)/C=C/[C@@H]1[C@@H](C/C=C\CCCC(=O)OC)[C@@H](O)C[C@H]1O,23.6%
19,N#Cc1c(-c2cccc(Br)c2)cc(-c2ccco2)[nH]c1=O,31.6% (active)
20,COc1ccc2[nH]c3c(=O)n(CCCC(=O)NC4CCC(C)CC4)c(=S)[nH]c3c2c1 (stereo not given),6.2%
21,CN(C)c1cc(N/N=C/c2ccccc2C(F)(F)F)nc(N(C)C)n1,-2.9%
22,CN(CCC#N)C(=O)COC(=O)c1c2c(nc3ccccc13)/C(=C/c1ccco1)CC2,36.5% (active)
23,N#CC1=C(N)N2C(=C(C#N)C1c1ccc(Br)cc1)Nc1ccccc12 (stereo not given),7.05%
24,Cc1ccc(CSc2nnc(SCC(=O)N/N=C/c3c[nH]c4ccccc34)s2)cc1,-3.9%

row,Compound,inhibition
1,COc1ccc(CC2=C(O)c3ccccc3C(=O)C2=O)cc1,-7.05%
2,COc1ccccc1NC(=O)c1sc2ncn(CC(=O)Nc3ccccc3)c(=O)c2c1C,4.35%
3,CCOc1ccccc1CNc1ccc(O)cc1,-10.2%
4,CC(C)c1ccc(NC(=S)Nc2cccc3ccccc23)cc1,-7.9%
5,NC(=O)CC(NC(=O)Cc1ccc(Br)cc1)c1ccc(NCCOc2ccccc2)c([N+](=O)[O-])c1 (stereo not given),7.3%
6,CC1=Nc2nc(N3CCCCC3)c(C#N)c3c4c(nc(c23)N1)N(c1ccc(C(C)C)cc1)C(=O)C4,15.2%
7,COc1ccccc1/C=N/NC(=O)c1ccc(CN2C(=O)c3cccc4cccc2c34)cc1,48.2% (active)
8,O=C(Cc1cccc2ccccc12)NN1C(=O)/C(=C\c2cccnc2)SC1=S,-7.8%
9,Cc1ccc(C(=O)NC2(O)C(=O)c3ccccc3C2=O)cc1C,29.6%
10,COc1cc(Br)c(C(=O)c2nccc3cc(OC)c(OC)cc23)cc1OC,3.15%
11,O=C(NC1(O)C(=O)c2ccccc2C1=O)c1ccc(C(F)(F)F)cc1,56.5% (active)
12,Cc1[nH]n(-c2ccccc2)c(=O)c1C(c1cccc([N+](=O)[O-])c1)c1c(C)[nH]n(-c2ccccc2)c1=O,-11.2%
13,Cc1ccccc1C(=O)Nc1cccc(C(=O)N/N=C/c2cc(Cl)cc([N+](=O)[O-])c2O)c1,-53.5%
14,O=C(COc1ccc2oc(-c3ccco3)cc(=O)c2c1)N1CCCCC1,39.8% (active)
15,O=C(CC1S/C(=N/N=C/C=C/c2ccccc2)NC1=O)Nc1ccc(Cl)c(Cl)c1 (stereo not given),-11.6%
16,CCOc1ccc(C(Nc2cccnc2)c2cc(Cl)c3cccnc3c2O)cc1 (stereo not given),14.3%
17,Cn1cc2ccc(N)cc2n1,2.15%
18,N#CCCN(Cc1cccnc1)C(=S)NC1CC2C=CC1C2 (stereo not given),-9.75%
19,COc1ccc(-n2c(N)c(C(=O)NCC3CCCO3)c3nc4ccccc4nc32)c(OC)c1 (stereo not given),24.9%
20,CCOC(=O)C1CC(=O)c2cc(OC)c(OC)cc2C1 (stereo not given),-1.1%
21,O=c1nc2s/c(=C\c3ccco3)c(=O)n2nc1Cc1ccc(F)cc1,-3.1%
22,COc1ccc2c(c1)-c1nc(/N=C/c3cccc(OC)c3O)sc1CC2,1.05%
23,Cc1cc(C)cc(NC(=S)Nc2cccc3ccccc23)c1,-13.7%
